Experimental data from PubChem BioAssay AID651604 (The Scripps Research Institute Molecular Screening Center, 2012).
Among all 1,500 compounds or so, about 1,400 (93%) were called active. Rule as the data show it: active = inhibition above about 9.5%; inactive = the rest. So high a share suggests a set chosen from earlier hits. Only a sample is shown.

Assay: PGV04 antibody small-molecule binding – biochemical, TR-FRET, distinct HIV envelope site, counter-screen for PG9 antibody binder project (AID 651604)
Conditions: TR-FRET PGV04 antibody-gp120 binding, at 6.7 µM, active compounds read high

Q: For `COc1cccc(NS(=O)(=O)c2ccc3[nH]cc(C(=O)NCCCOC(C)C)c(=O)c3c2)c1`, which inhibition is on record?
A: The inhibition was 19.8% (active).

Q: With `O=C(Nc1nnc(-c2ccccc2F)s1)c1ccccc1F` as the compound, how does the inhibition read?
A: The inhibition was 36.9% (active).

Q: For `Fc1cc(F)c2nc(Nc3nc4c(F)cccc4s3)sc2c1`, which inhibition is on record?
A: Its inhibition is 15.5% (active).

Q: With `Cc1cccc(Nc2nc3c(S(=O)(=O)c4ccccc4)nnn3c3ccccc23)c1C` as the compound, how does the inhibition read?
A: The inhibition was 34.2% (active).

Q: For `COCCNC(=O)c1cc2c(Br)ccc(Br)c2nc1N`, which inhibition is on record?
A: The inhibition was 20.9% (active).

Q: For `CC(=O)c1cc(C#N)c(SCC(=O)Nc2nccs2)nc1C`, which inhibition is on record?
A: Its inhibition is 51.4% (active).

Q: Which inhibition does the source give for `O=C1COc2ccc(C(=O)COC(=O)c3ccccc3Cl)cc2N1` here?
A: Its inhibition is 32.6% (active).

Q: Which inhibition does the source give for `CCOc1ccc2cc(C#N)c(SCC(=O)OC)nc2c1` here?
A: The inhibition was 65.8% (active).

Q: For `N#Cc1ccccc1Sc1ccccc1C(=O)OCC(=O)NC1CCCCC1`, which inhibition is on record?
A: Its inhibition is 45.7% (active).

Q: Which inhibition does the source give for `COc1ccc(CC(=O)Nc2ccc(-c3nnc(-c4ccccc4)o3)cc2)cc1` here?
A: Its inhibition is 24.6% (active).

Q: Which inhibition does the source give for `COCCCNc1nc2c(-c3cccc(C)c3)nnn2c2ccc(Cl)cc12` here?
A: Its inhibition is 30.7% (active).

Q: With `Cc1cc2c(cc1C)N1C(=O)c3cc4ccccc4cc3NC(=O)C1C(=O)N2` (stereo not drawn) as the compound, how does the inhibition read?
A: The inhibition was 17% (active).

Q: For `COC(=O)C1=C(C)N(Cc2ccccc2C(F)(F)F)C(=NCc2ccc(OC)cc2)NC1c1cccc(C(F)(F)F)c1` (stereo not drawn), which inhibition is on record?
A: Its inhibition is 6.34% (inactive).

Q: Which inhibition does the source give for `CC(C)OCCCNC(=O)c1cc(Sc2ccc(F)cc2)nc2ccccc12` here?
A: Its inhibition is 28.9% (active).

Q: Which inhibition does the source give for `CC(=O)c1sc(NC(=O)CCCOc2ccccc2C)nc1C` here?
A: Its inhibition is 29.6% (active).

Q: Which inhibition does the source give for `CCCCNC(=O)CSc1nc2n[nH]c(C)c2c(=N)n1-c1cccc(Cl)c1C` here?
A: The inhibition was 63.2% (active).

Q: With `Cc1c(-c2ccccc2)nc(N)c(C#N)c1-c1cccs1` as the compound, how does the inhibition read?
A: Its inhibition is 27.9% (active).

Q: For `CCn1nnc2cc(C(=O)Nc3ccc(C(=O)OC(C)C)cc3)ccc21`, which inhibition is on record?
A: The inhibition was 37% (active).

Q: With `COc1ccc(-c2c(C)nn3c(N4CCC(C(=O)N5CCCCC5)CC4)cc(C)nc23)cc1OC` as the compound, how does the inhibition read?
A: Its inhibition is 12.2% (active).

Q: With `Cc1ccc(-n2c(SCC(=O)NCCC3=CCCCC3)nc3n[nH]c(C)c3c2=N)cc1Cl` as the compound, how does the inhibition read?
A: Its inhibition is 27.8% (active).

Q: For `COc1ccc(-c2csc(NC(=O)c3ccc(N4C(=O)CCC4=O)cc3)n2)cc1OC`, which inhibition is on record?
A: Its inhibition is 20.8% (active).

Q: For `CCCOc1ccc(C2C(C(=O)c3ccc(C)o3)=C(O)C(=O)N2CCCn2ccnc2)cc1` (stereo not drawn), which inhibition is on record?
A: The inhibition was 65.3% (active).

Q: Which inhibition does the source give for `COC(=O)c1ccc(NC(=S)Nc2cccc(C)n2)cc1` here?
A: The inhibition was 16.1% (active).

Q: For `O=C(Nc1cccc(S(=O)(=O)Nc2ccc(Cl)cc2)c1)c1ccc2c(c1)OCCO2`, which inhibition is on record?
A: Its inhibition is 34.2% (active).

Q: For `CC1(C)Cc2ccccc2-c2[nH]c(=S)[nH]c(=O)c21`, which inhibition is on record?
A: Its inhibition is 7.23% (inactive).

Q: With `COc1cccc(-c2ccc(C#N)c(SCC(=O)NCCc3ccc(Cl)cc3)n2)c1` as the compound, how does the inhibition read?
A: Its inhibition is 13% (active).

Q: Which inhibition does the source give for `CCOC(=O)c1c(C)[nH]c(C(=O)OCC(=O)c2ccc(OC)cc2OC)c1C` here?
A: Its inhibition is 54.4% (active).

Q: Which inhibition does the source give for `N#Cc1c(N)nc2c3c(sc(=N)c2c1N)NC(=O)CC3c1ccccc1Cl` (stereo not drawn) here?
A: Its inhibition is 37% (active).

Q: For `C=CCn1c(=NC(=O)c2cccs2)sc2cc(NC(C)=O)ccc21`, which inhibition is on record?
A: Its inhibition is 12.5% (active).

Q: For `O=C(COC(=O)c1ccc2c(c1)OCCO2)NCc1ccccc1Cl`, which inhibition is on record?
A: Its inhibition is 33.7% (active).

Q: For `COc1ccc(-n2nnnc2-c2nc3ccccc3s2)cc1`, which inhibition is on record?
A: Its inhibition is 59.6% (active).

Q: Which inhibition does the source give for `O=C(O)CCC(=O)Nc1nc2ccc([N+](=O)[O-])cc2s1` here?
A: The inhibition was 5.74% (inactive).

Q: Which inhibition does the source give for `O=C(N=C1SC2CS(=O)(=O)CC2N1Cc1ccccc1)c1ccccc1` (stereo not drawn) here?
A: The inhibition was 46.9% (active).

Q: For `Cc1nc2nc(SCC(=O)c3ccccc3)[nH]c2cc1Br`, which inhibition is on record?
A: Its inhibition is 46.9% (active).

Q: For `COc1ccc(CCNC(=O)CSc2nc(-c3ccc(OC)c(OC)c3)ccc2C#N)cc1`, which inhibition is on record?
A: The inhibition was 38.1% (active).

Q: For `CCc1ccc(NC(=O)CSc2nnc(-c3cnccn3)n2Cc2ccco2)cc1`, which inhibition is on record?
A: The inhibition was 29.1% (active).

Q: With `Cc1nc2cc(NC(=O)CSc3nc4c(C)cccc4cc3C#N)ccc2s1` as the compound, how does the inhibition read?
A: The inhibition was 59.1% (active).

Q: For `COc1cccc(-n2c(SCC(=O)c3c[nH]c4ccccc34)nc3ccccc3c2=O)c1`, which inhibition is on record?
A: Its inhibition is 32.9% (active).

Q: Which inhibition does the source give for `O=C(NCc1ccc(Cl)cc1)c1cc2c(nc3sccn32)s1` here?
A: The inhibition was 30.7% (active).

Q: For `S=c1[nH]c2ccccc2c2ccccc12`, which inhibition is on record?
A: The inhibition was 11.6% (active).

Q: With `COc1ccc(Cl)cc1NC(=O)Cn1nc(-c2ccc(C)cc2)n(C)c1=S` as the compound, how does the inhibition read?
A: The inhibition was 26.6% (active).

Q: Which inhibition does the source give for `C=CCn1c(=NC(=O)c2ccc(S(=O)(=O)N3CCCC3)cc2)sc2cc(NC(C)=O)ccc21` here?
A: Its inhibition is 43% (active).

Q: With `O=C(Oc1ccccc1)Oc1ccc2c(c1)oc(=O)c1ccccc12` as the compound, how does the inhibition read?
A: The inhibition was 46.4% (active).

Q: Which inhibition does the source give for `N#Cc1c(-c2cccs2)nc(SCC(=O)c2ccc(Br)cc2)[nH]c1=O` here?
A: Its inhibition is 38.1% (active).

Q: For `O=C(Nc1c(Br)cc2c(c1Br)Cc1cc([N+](=O)[O-])ccc1-2)C(Cl)Cl`, which inhibition is on record?
A: The inhibition was 79.2% (active).

Q: Which inhibition does the source give for `CCCc1nc(SCC(=O)Nc2ccc(S(=O)(=O)N(C)C)cc2)c2ccccc2n1` here?
A: The inhibition was 41% (active).

Q: With `N#Cc1ccccc1NC(=O)c1cccc(COc2ccc(Cl)cc2Cl)c1` as the compound, how does the inhibition read?
A: Its inhibition is 24.8% (active).

Q: With `Cn1c(=S)sc2ccc3ccccc3c21` as the compound, how does the inhibition read?
A: Its inhibition is 15.2% (active).

Q: For `Cc1cc(C)cc(NC(=O)C2CCCN(S(=O)(=O)c3ccc4[nH]c(=O)ccc4c3)C2)c1` (stereo not drawn), which inhibition is on record?
A: The inhibition was 34.2% (active).

Q: For `CCn1c(SCC(=O)Nc2cccc(F)c2)nnc1-c1cc2cc(Br)ccc2o1`, which inhibition is on record?
A: Its inhibition is 58.4% (active).

Q: Which inhibition does the source give for `CCOc1cccc(NC(=O)Cn2nc(-c3ccc4c(c3)OCCO4)ccc2=O)c1` here?
A: The inhibition was 25.3% (active).

Q: With `CCOc1cc2ccccc2cc1C(=O)Nc1ccccn1` as the compound, how does the inhibition read?
A: Its inhibition is 16.9% (active).

Q: Which inhibition does the source give for `O=C(O)CCCCCNc1ncnc2ccc(Br)cc12` here?
A: Its inhibition is 30.4% (active).

Q: With `O=C1C(=O)N(CCN2CCOCC2)C(c2cccc(Cl)c2)/C1=C(/O)c1ccc2c(c1)OCO2` (stereo not drawn) as the compound, how does the inhibition read?
A: Its inhibition is 42.7% (active).

Q: With `Cc1cc(Br)ccc1NC(=O)c1sc2ncn(CC(=O)N3CCN(c4ccccn4)CC3)c(=O)c2c1C` as the compound, how does the inhibition read?
A: Its inhibition is 15.6% (active).

Q: With `C=CCOc1cccc(C2C(C(=O)c3ccc(C)o3)=C(O)C(=O)N2CCCn2ccnc2)c1` (stereo not drawn) as the compound, how does the inhibition read?
A: Its inhibition is 22.6% (active).

Q: Which inhibition does the source give for `CC(=O)c1sc2nc(SCC(=O)N3CCCCC3)[nH]c(=O)c2c1C` here?
A: The inhibition was 32.7% (active).

Q: Which inhibition does the source give for `O=C(C1=C(O)C(=O)N(Cc2ccccc2)C1c1ccco1)c1ccco1` (stereo not drawn) here?
A: The inhibition was 39.4% (active).

Q: For `Cc1nc(-c2ccccc2)sc1-c1nc(-c2ccccc2)ncc1S(=O)(=O)c1ccccc1`, which inhibition is on record?
A: The inhibition was 11.5% (active).

Q: With `Cc1ccc(-c2cc(C(=O)NCc3cn(C)nc3C)c3cc(Br)ccc3n2)cc1` as the compound, how does the inhibition read?
A: The inhibition was 25.8% (active).

Q: With `N#C/C=C1\Sc2ccccc2C(=O)N1CC(=O)N1CCN(S(=O)(=O)c2ccccc2)CC1` as the compound, how does the inhibition read?
A: Its inhibition is 36.9% (active).

Q: Which inhibition does the source give for `CCOc1ccc(C(=O)COC(=O)c2ccc(-n3cnnn3)cc2)cc1` here?
A: Its inhibition is 34% (active).

Q: Which inhibition does the source give for `Cc1ccc(-n2ncc3c(=O)n(-c4ccc(C)c(C)c4)c(-c4ccco4)nc32)cc1` here?
A: The inhibition was 11.9% (active).
